Bioassay records: PubChem, National Center for Advancing Translational Sciences (NCATS)
Only some compounds are listed: those with a hit (about 10% of all), similar ones and a draw of the others.
VP16 counter: counter-screen for ROR gamma inhibitors: Gal4-VP16 reporter. Drosophila S2 Gal4-VP16 UAS-luciferase, luminescence, 20 h. AID 2546. 3.5% of 310,000 active. Potency, µM (top dose mostly 53.6 µM), hits mostly inhibitors;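 also: Gal4-VP16 expression switched on by copper sulfate through the metallothionein promoter; nearly all actives have a fitted effect of over 50% in size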
KB-V1 MDR tox: kills drug-selected multidrug resistant KB-V1 cells | Potency, µM (doses to about 46.1 µM), actives largely listed as cytotoxic | 3.4% of 400,000 active | KB-V1 MDR cells viability, CellTiter-Glo, 72 h; also: nearly all actives have a fitted effect of over 60% in size
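Cells of the MDR subline KB-V1 are plated, dosed with compound at multiple concentrations, and incubated 72 h at 37 degrees C; CellTiter-Glo is then added and luminescence read after 10 min.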
MCF10A rerep: inducers of DNA re-replication in MCF 10A breast cells; MCF 10A DNA re-replication, Hoechst nuclear intensity, 48 h; Potency, µM (series often up to 46.1 µM), most hits filed as activators; 2.9% of 350,000 active; AID 624296; also: nearly all actives have a fitted effect of over 50% in size
KB-3-1 cytotox: KB-3-1 parental cell cytotoxicity | KB-3-1 viability, CellTiter-Glo ATP luminescence, 72 h | Potency, µM (series often up to 46.1 µM), hits mostly cytotoxic | 1.4% of 400,000 active; also: nearly all actives have a fitted effect of over 60% in size
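Cytotoxicity in the drug-sensitive parental line KB-3-1 was scored as loss of CellTiter-Glo luminescence following 72 h incubation with compound. Values come from curve fitting of normalized concentration-response data.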
RORgamma inh: blocks mouse ROR gamma transcriptional activity; 5.4% of 310,000 active; Potency, µM (series often up to 53.6 µM), actives largely listed as inhibitors; Drosophila S2 Gal4-RORgamma UAS-luciferase reporter, 20 h; also: nearly all actives have a fitted effect of over 60% in size
Target sequence (P51450 whole entry, looked up, the tested form may be a part): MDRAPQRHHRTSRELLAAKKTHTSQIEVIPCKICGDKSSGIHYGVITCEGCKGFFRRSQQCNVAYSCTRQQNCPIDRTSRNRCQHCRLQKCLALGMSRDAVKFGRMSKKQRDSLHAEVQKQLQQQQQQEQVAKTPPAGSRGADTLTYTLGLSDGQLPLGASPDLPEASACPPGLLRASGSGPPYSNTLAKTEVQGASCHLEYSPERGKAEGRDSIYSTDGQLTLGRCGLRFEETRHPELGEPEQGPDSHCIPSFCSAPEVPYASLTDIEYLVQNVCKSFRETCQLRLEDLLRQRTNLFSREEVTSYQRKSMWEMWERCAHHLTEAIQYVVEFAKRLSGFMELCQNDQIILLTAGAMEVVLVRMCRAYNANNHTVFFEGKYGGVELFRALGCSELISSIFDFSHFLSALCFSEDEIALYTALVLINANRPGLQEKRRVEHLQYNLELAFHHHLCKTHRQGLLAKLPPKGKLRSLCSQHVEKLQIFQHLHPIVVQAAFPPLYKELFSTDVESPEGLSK
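Drosophila Schneider cells stably carrying a metallothionein-driven Gal4 DBD–ROR gamma fusion and a UAS-Photinus luciferase reporter were exposed to compound for 1 hr, then induced with copper sulfate (700 uM final) for 20 hr at ambient temperature before luminescence reading.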
SW480 rerep: inducers of DNA re-replication in SW480 colon cancer cells; Potency, µM (top dose mostly 46.1 µM), hits mostly activators; 1.8% of 340,000 active; SW480 DNA re-replication, Hoechst DNA content imaging, 48 h; also: nearly all actives have a fitted effect of over 55% in size
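Cells (250 per well) received 23 nL compound or DMSO by pin tool and were kept 48 hr at 37 C, 5% CO2. Nuclei were then stained with Hoechst for 40 min and scanned for DNA content.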
Hits are given with their value; n = inactive; u = inconclusive; x = no result shown; [ ] = dose if it differs, or a comment. Calls follow the shape of the dose curve; as a rule, active = well fitted curve in the direction sought with a large enough effect; inconclusive = small, poorly fitted or top-dose-only effect, or another doubt; inactive = no such curve, though single readings can be large; an effect the other way counts as inactive or inconclusive.

SMILES	VP16 counter	KB-V1 MDR tox	MCF10A rerep	KB-3-1 cytotox	RORgamma inh	SW480 rerep
Cc1cccc(-n2ccnc2SCC(=O)Nc2nccs2)c1C	n	u	n	n	u	n
CN(CC(=O)Nc1ccc(F)cc1F)S(=O)(=O)c1cccc2nsnc12	x	n	x	n	x	x
Cn1cccc1C(=O)N1CCC2(CCN(Cc3ccccc3)CC2)CC1	n	x	x	x	n	x
Cc1cc(C)nc(NS(=O)(=O)c2ccc(NC(=O)CSc3nc4ccccc4[nH]3)cc2)n1	4µM	n	n	n	n	n
Cc1nc(-c2ccc(C)c(S(=O)(=O)N3CCC(C(=O)NCc4ccc(F)cc4)CC3)c2)no1	x	n	x	n	x	x
CCOc1ccc(C(=O)N/N=C/c2cccc3cccnc23)cc1	2µM	n	u	n	0.71µM	u
N#Cc1c2n(c3c(=O)[nH]cnc13)CCCC2	n	n	n	n	n	n
CC1CCN(C(=O)c2ccc(NC3=C(Cl)C(=O)N(Cc4ccccc4)C3=O)cc2)CC1	x	n	23.1µM	u	x	u
COc1ccc(/C=C/c2ccc3ccccc3[n+]2C)c(OC)c1OC	x	n	x	u	x	x
CCOC(=O)C1=C(N)Oc2cc(O)ccc2C1c1cccc([N+](=O)[O-])c1 (stereo not given)	n	u	8.2µM	u	n	u
O=C1CC[C@H](C(=O)N[C@@H]2C[C@H]2c2ccccc2)N1	n	x	n	x	n	n
COc1ccc(CNC(=O)CCS(=O)(=O)c2cc(Br)cc3c2N(C(C)=O)C(C)C3)cc1 (stereo not given)	x	n	x	n	x	x
COc1ccc(CCNC(=S)Nc2ccccc2)cc1	7.1µM	n	n	n	2µM	n
Cc1occc1C(=O)Nc1ccc(OCc2ccccc2)cc1	n	16.4µM	n	n	n	n
CCc1ccc(-n2nc3cc(C)c(NC(=O)c4cc(Cl)ccc4OC)cc3n2)cc1	x	n	x	n	x	x
Cc1ccc(C)c(CC(=O)N2CCCCC2c2cc(C(=O)Nc3cccc(C#N)c3)no2)c1 (stereo not given)	x	n	x	n	x	x
O=C(O)CCSCC(=O)c1ccc2c(c1)OCCO2	3.55µM	n	u	n	2µM	u
COc1ccc(N2C(=O)c3ccc(C(=O)Nc4ccccc4O)cc3C2=O)cc1	n	u	2.91µM	n	n	n
OCCNCCNCc1ccccc1OCc1ccccc1	n	n	n	n	n	20.6µM
CSc1nc(N)nc(SCCS(=O)(=O)c2ccc(Cl)cc2)c1C#N	n	u	13µM	n	u	u
Cc1ccc(N2C(=O)c3ccccc3C2O)nc1 (stereo not given)	u	x	x	x	7.08µM	x
CCCc1c(-c2ccc(Cl)cc2)ncn1CCc1ccccc1OC	x	18µM	x	u	x	x
CCOc1ccccc1N1CC(c2nc3ccccc3n2CCOc2ccccc2OC)CC1=O (stereo not given)	x	u	x	n	x	x
Cc1ccc(NC(=S)NNC(=O)c2c([N+](=O)[O-])c(C)nn2C)cc1	n	n	n	n	13µM	n
CCOC(=O)c1ccc(Nc2c(CC)c(C)nc3ncnn23)cc1	n	23µM	u	n	n	n
SMILES	VP16 counter	KB-V1 MDR tox	MCF10A rerep	KB-3-1 cytotox	RORgamma inh	SW480 rerep
COc1cccc(OC(=O)CSc2nnc(-c3cccs3)o2)c1	x	n	x	n	x	x
Cc1cc2nc(-c3ccc(Br)cc3)cc(C(F)(F)F)n2n1	x	u	x	n	x	x
CCCCCn1c(CCCNC(=O)c2ccccc2)nc2ccccc21	x	u	x	n	x	x
COc1ccccc1-n1c(SCC(=O)N2CCOCC2)nc2ccccc2c1=O	n	n	n	n	n	n
NC(=O)N/N=C/c1ccc(-c2cccc(C(F)(F)F)c2)o1	n	n	4.61µM	u	n	n
COC(=O)c1ccc(OCCCCN(C)Cc2ccccc2)cc1	n	n	18µM	u	n[1.91 µM]	n
COc1ccc(N2CCN(C(CNC(=O)C(=O)NCCc3ccccc3)c3cccnc3)CC2)cc1 (stereo not given)	x	n	x	n	x	x
COCCN(Cc1cc2cc(C)c(C)cc2nc1Cl)C(=O)Nc1ccccc1	u	n	n	n	n	n
CC(C)C(NC(=O)c1c(F)cccc1F)C(=O)OCN1C(=O)c2ccccc2C1=O (stereo not given)	x	n	n	n	x	n
O=C(O)c1cc(-c2ccc3ccccc3n2)nc2ccccc12	11.2µM	n	n	n	5.01µM	n
COc1cc(C(=O)Nc2ccc(Nc3ccccc3)cc2)cc(OC)c1OC	n	n	21µM	n	n	n
N#Cc1ccc(CS(=O)(=O)c2nnnn2-c2ccccc2)cc1	n	x	x	x	u	x
CCCCn1c(O)c(N=Nc2ccccn2)c2ccccc21	u	n	n	n	10µM	n
Cc1ccsc1-c1n[nH]c(=S)n1C1CCCCC1	u	n	n	n	3.5µM	n
Nc1cccc(/C=C2\C=Cc3ccccc32)c1	x	n	x	n	x	x
CC(C)CN1C(=O)C(=O)N(CC(=O)c2ccc3c(c2)CCCC3)C1=O	x	16.4µM	n	n	x	n
COc1ccc(N2CCN(c3cc(C(=O)NC4CCCCC4)ncn3)CC2)cc1OC	x	15µM	x	n	x	x
O=C(CCl)N=c1sccn1Cc1ccc(Cl)cc1Cl	u	18.4µM	u	u	u	u
O=C(COC(=O)c1cccc(S(=O)(=O)N2CCOCC2)c1)c1ccccc1	n	n	n	n	n	n
Cc1cc(N2CCOCC2)nc2ccc(NC(=O)CCC(=O)N3CCN(c4cccc(C(F)(F)F)c4)CC3)cc12	u	u	15µM	u	n	n
COc1ccc(NC(=S)NCCc2c[nH]c3ccccc23)cc1	13µM	n	u	n	14µM	n
Cc1ccccc1CSCCNC(=O)CN(c1ccccc1)S(=O)(=O)N(C)C	x	16µM	x	u	x	x
COc1ccc2c(c1OC)C(=O)N1c3ccccc3C(=O)N(Cc3ccco3)C21 (stereo not given)	x	u	x	n	x	x
Cc1ccc(C(=O)NC(=S)/C=C2\N(C)c3ccccc3C2(C)C)cc1	5.62µM	u	u	u	7.08µM	n
COc1ccc(CCNC(=S)Nc2cccc3ccccc23)cc1	11µM	u	u	n	5µM	n
SMILES	VP16 counter	KB-V1 MDR tox	MCF10A rerep	KB-3-1 cytotox	RORgamma inh	SW480 rerep
CC(C)CC(=O)OCc1cc(=O)n2nc(C3CCCCC3)sc2n1	x	n	x	n	x	x
Cc1nn(C)c(C(=O)NNC(=S)NCC(C)C)c1Cl	n	n	n	n	3.2µM	u
CCOc1ccccc1CNS(=O)(=O)c1ccc2[nH]c(=O)ccc2c1	x	u	x	n	x	x
O=C(OCc1nnc(-c2ccc(Cl)cc2)o1)c1ccc(O)cc1	n	n	n	n	n	n
COC(=O)c1cccc(NC(=O)NC(=O)c2ccc(Cl)cc2)c1	n	n	n	n	n	18µM
Cc1ccc(/C=N\NC(=O)c2ccc(Cn3cc(Br)c([N+](=O)[O-])n3)o2)o1	n	n	n	u	n	n
